# Bioassay records deposited in PubChem by The Scripps Research Institute Molecular Screening Center.
# The entries come from a sample that favours hits as a whole.
# TTR transcr act = TTR transcription activators in neuroblastoma reporter cells, primary screen, cell-based, luminescence, SH-SY5Y, TTR promoter Gaussia luciferase | 100% = recombinant luciferase protein wells | activation, % at 16.7 µM | hit rate 1.3% among 92,000 | AID 1117267, 2014;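 active = activation above the mean of all tested compounds plus 3 SD, cut at about 9.5% in these data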;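 note: cells exposed to compounds for one day before reading; 0% = median of all test compound wells on the plate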
# HuH7 TTR inh = TTR promoter reporter inhibitors in hepatoma cells, counter-screen for TTR transcription activator project, cell-based, luminescence, HuH7 hepatoma; shares compounds with TTR transcr act; HuH7 TTR promoter-Gaussia luciferase reporter; inhibition, % at 16.7 µM; hit rate 4% among 1,100; AID 1117279, 2014;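 active = average inhibition above the solvent-only control wells' mean plus 3 SD, cut at about 15% in these data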;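 note: 0% = cells with DMSO only and 100% = cells with inhibitor control FD; inhibitors lower well luminescence so higher value means more inhibition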
# TTR up confirm = TTR transcription activators, retest, confirmation, cell-based, luminescence, SH-SY5Y, triplicate | shares compounds with TTR transcr act | 1,100 tested, under 10 active | activation, % at 16.7 µM | SHSY5Y TTR promoter Gaussia luciferase; 100% = purified Lucia enzyme wells, no cells;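 active = mean activation above a set limit taken from the earlier primary screen, cut at about 11% in these data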;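 note: 0% = DMSO-treated cells and 100% = recombinant Lucia luciferase without cells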
# * marks the source's active call; other numbers are inactive results.
SMILES,TTR transcr act,others
Cc1cc(N2CCOCC2)nc2ccc(NC(=O)C3CCCCC3)cc12,0.5,
CCOC(=O)Cn1c(=O)oc2cc(S(=O)(=O)N3CCc4ccccc43)ccc21,14.5*,HuH7 TTR inh=-3.6;TTR up confirm=-0.4
Nc1nc(Nc2ccccc2)sc1C(=O)c1ccccc1,-2.7,
O=C(NCCc1ccccc1)C1CCCN(S(=O)(=O)c2cccc3nonc23)C1 (configuration not stated),10.0*,HuH7 TTR inh=-5.0;TTR up confirm=2.4
Oc1ccc(Cl)cc1CNCc1ccc(F)c(F)c1,2.2,
COc1cc(C(=O)N2C(=O)CCC2=O)cc(OC)c1OC,-2.0,
Nn1c(-c2ccccc2)nc2ccccc2c1=O,2.7,
CCC(C)(C)NC(=O)C(c1ccccc1F)N(Cc1ccco1)C(=O)Cn1nnc2ccccc21 (configuration not stated),5.7,
CC(C)(C)NC(=O)c1ccccc1NC(=O)C1CC(=O)N(C2CCCCC2)C1 (configuration not stated),2.6,
O=C(NCCO)c1ccc(-c2cnc3cccnn23)cc1,-0.4,
CCCn1nc(C(=O)Nc2cccc(S(=O)(=O)N(C)c3ccccc3)c2)c2ccccc2c1=O,-1.0,
Cc1ccc(N(CC(=O)NC(C)C)C(=O)CCC(=O)Nc2nccs2)cc1,1.6,
COc1ccc(C(=O)N2CCC(C)(C(=O)NS(=O)(=O)C3CC3)C2)cc1F (configuration not stated),6.0,
CN(Cc1ccccc1)CC1C2CCC(C2)C1O (configuration not stated),1.9,
C=CCn1c(C)nnc1SCC(=O)Nc1oc(C)c2c(C)n[nH]c(=O)c12,-0.7,
CC1(C)Oc2ccc3ccc(=O)oc3c2-c2cnoc21,-0.5,
COc1ccc(C(=O)Nc2ccc(O)c3ccccc23)cc1OC,-0.5,
COc1ccc(-c2cc3c(c4c2ccn4C)C2CCC3C2)cc1 (configuration not stated),-0.9,
COC(=O)Cn1c(=NC(=O)c2ccc(OC)c(OC)c2)sc2cc(OC)ccc21,11.6*,HuH7 TTR inh=-1.8;TTR up confirm=-0.5
COCCC(=O)Nc1ccc2c(c1)CN(C(=O)c1ccc(CSC)o1)CC2,2.0,
Cc1ccc(F)c(S(=O)(=O)NC(=O)C2(C)CCN2C(=O)Cc2ccccc2)c1 (configuration not stated),-0.4,
CCC(C)(C)n1nnnc1C(c1cc2cc(C)cc(C)c2[nH]c1=O)N1CCCC1 (configuration not stated),-2.2,
CCCCC(=O)OCc1c(-c2cccc(OC)c2)ncc2ccccc12,3.5,
C[C@H]1CN([C@@H](C)CO)S(=O)(=O)c2ccc(-c3cncnc3)cc2O[C@H]1CN(C)C(=O)NC1CCCC1,-0.5,
O=C(CSc1nnc(-c2ccccc2)o1)NCC1CCCCC1,12.0*,HuH7 TTR inh=-6.3;TTR up confirm=-0.6
SMILES,TTR transcr act,others
COc1ccc(-c2oc3ccccc3c2C#Cc2cncn2C)cc1,-2.5,
Cc1ccc(S(=O)(=O)n2c3ccc(Cl)cc3c3nc(C)sc32)cc1,17.9*,HuH7 TTR inh=-12.5;TTR up confirm=0.5
Cc1ccc(C(=O)Nc2c(N)nc(SCC(=O)Nc3cc(C)on3)[nH]c2=O)cc1,0.1,
Cc1cccc(N(C(=O)Cn2nnc3ccccc32)C(C(=O)NCc2ccco2)c2ccncc2)c1C (configuration not stated),0.8,
Cc1cccc(OCC(=O)NC2CCCc3ccccc32)c1C (configuration not stated),0.1,
Cc1cc(/C=N/N2CCN(C)CC2)c(C)n1-c1ccccc1F,9.7*,HuH7 TTR inh=-12.1;TTR up confirm=0.8
CC(O)(c1ccc(F)c(F)c1)c1nc(-c2cccc(C(=O)O)c2)cs1 (configuration not stated),13.2*,HuH7 TTR inh=-35.2;TTR up confirm=-0.8
COc1ccc(/C=N/NC(=O)COc2cccc3cccnc23)cc1OC,-0.9,
Cc1[nH]nc(C(=O)NN=Cc2ccccc2Cl)c1N=NN(C)C,-3.1,
CC1(c2ccc3ccccc3c2)NC(=O)N(CC(=O)N2CCCC(C(F)(F)F)C2)C1=O (configuration not stated),1.6,
C[C@H](CO)N1C[C@H](C)[C@@H](CN(C)C(=O)Nc2ccc3c(c2)OCO3)Oc2ccc(NC(=O)Nc3ccc4c(c3)OCO4)cc2C1=O,7.2,
Cn1cnc(S(=O)(=O)N2CCCCC2c2cc(C(=O)Nc3ccccc3Cl)no2)c1 (configuration not stated),0.1,
COc1ccc(OCCN2CCC(C(=O)NC(C)c3cccc4ccccc34)CC2)cc1 (configuration not stated),-1.0,
CSc1ncccc1C(=O)OCC(=O)NC12CC3CC(CC(C3)C1)C2,0.8,
CCN1C(=O)[C@H]2[C@@H](c3ccc(C)cc3)N[C@]3(CCCN(CCC(C)C)C3=O)[C@H]2C1=O,20.0*,HuH7 TTR inh=-5.0;TTR up confirm=-0.1
O=C(Nc1ccc(F)cc1)C1CCN(C(=O)NCc2ccccc2)CC1,2.0,
CCN=C1SC(C(=O)Nc2ccc(Cl)c(Cl)c2)CC(=O)N1CC (configuration not stated),20.4*,HuH7 TTR inh=-9.2;TTR up confirm=1.3
Cc1ccc(NC(=S)N(C)N)cc1Cl,1.2,
O=C1[C@H]2[C@@H](c3ccc(F)cc3)N3C(=O)N(c4cccc(Br)c4)C(=O)[C@@]3(Cc3ccccc3)[C@H]2C(=O)N1C1CCCCC1,1.6,
O=[N+]([O-])c1cccn2cc(-c3ccc(Br)cc3)nc12,10.9*,HuH7 TTR inh=5.8;TTR up confirm=-0.7
O=C(NCc1ccccc1F)c1ccc(S(=O)(=O)N2CCCCCC2)cc1,1.9,
CSCCC(C(=O)NC(C)(C)C)n1c(-c2ccc(C)cc2)nc2ccccc21 (configuration not stated),-0.7,
COc1cccc(C2CC(=O)Nc3cc(OC)c(OC)cc32)c1 (configuration not stated),0.2,
Cc1cccc(C(=O)OCC(=O)NC(C)CCc2ccccc2)c1O (configuration not stated),-1.8,
NS(=O)(=O)c1cccc(NC(=O)COC(=O)Cc2n[nH]c(=O)c3ccccc23)c1,-1.4,
SMILES,TTR transcr act,others
Cc1cc2nc(-c3ccc(F)cc3)c(CC3CCCCC3)n2c(C)c1Br,1.7,
O=C(OCc1ccccc1)N1CCC2CC1c1cc(/C=C/CCCSc3ncccn3)ccc12 (configuration not stated),-1.6,
Cc1cc(C)c(CN2CCN(C(=O)Cn3cnc4c(OCc5ccccc5)ncnc43)CC2)c(C)c1,-4.7,
Cc1nn(C(C)C(=O)NCCCN(Cc2ccccc2)C(C)C)c(=O)c2c1sc1ccccc12 (configuration not stated),10.3*,HuH7 TTR inh=-15.4;TTR up confirm=1.9
CCc1noc(C)c1C(=O)Nc1cc(S(=O)(=O)N2CCCCC2)ccc1N(C)C,11.0*,HuH7 TTR inh=-13.4;TTR up confirm=0.3
COc1ccc(Nc2nc(Cl)nc(Nc3ccc(OC)cc3)n2)cc1,-2.4,
CC(=O)c1ccc(OCCCC(=O)N2CCN(S(=O)(=O)c3cccs3)CC2)cc1,-1.1,
CCC(c1nnc(SCC(=O)Nc2ccc(S(N)(=O)=O)cc2)n1Cc1ccccc1)N(C)C (configuration not stated),1.5,
Cc1nnc(SCC(=O)NC23CC4CC(CC(C4)C2)C3)s1,1.9,
O=C(CSc1nnc(NC(=O)c2ccco2)s1)Nc1ccc(F)cc1,1.5,
COC(=O)CNc1nc(Cl)nc(NC2CCCCC2)n1,-1.4,
FC(F)(F)c1ccccc1-n1c(-c2cnccn2)n[nH]c1=S,-1.9,
Nc1ncnc2c1ncn2CCN1CCOCC1,12.5*,HuH7 TTR inh=-5.0;TTR up confirm=-0.3
O=[N+]([O-])c1cccc2[nH]c(CNc3nc(N4CCOCC4)nc4c3ncn4-c3ccsc3)nc12,1.1,
CC(O)CNc1nc(N)[nH]c(=O)c1N=Nc1ccccc1 (configuration not stated),1.6,
Cc1cc(C)c(C(=O)N2CCCC(C(=O)c3cc(F)ccc3F)C2)o1 (configuration not stated),2.6,
Cc1ccc(-c2n[nH]c(=S)n2/N=C/c2sccc2C)cc1,1.3,
Cc1cccc(CN2C[C@]34C=C[C@@H](C[C@@H]3S2(=O)=O)O4)c1,-1.4,
